Shown are actives, neighbours in structure and some others; about 1.3% of the full set was active somewhere.
rTrxR1 inhibitor – inhibitors of rat thioredoxin reductase 1; O89049; recombinant rTrxR1, NADPH fluorescence consumption, selenite substrate; Potency, µM (top dose mostly 114 µM), usual class: inhibitors; actives 1% (n = 390,000); also: nearly all actives have a fitted effect of over 65% in size
Target sequence (O89049 whole entry, looked up): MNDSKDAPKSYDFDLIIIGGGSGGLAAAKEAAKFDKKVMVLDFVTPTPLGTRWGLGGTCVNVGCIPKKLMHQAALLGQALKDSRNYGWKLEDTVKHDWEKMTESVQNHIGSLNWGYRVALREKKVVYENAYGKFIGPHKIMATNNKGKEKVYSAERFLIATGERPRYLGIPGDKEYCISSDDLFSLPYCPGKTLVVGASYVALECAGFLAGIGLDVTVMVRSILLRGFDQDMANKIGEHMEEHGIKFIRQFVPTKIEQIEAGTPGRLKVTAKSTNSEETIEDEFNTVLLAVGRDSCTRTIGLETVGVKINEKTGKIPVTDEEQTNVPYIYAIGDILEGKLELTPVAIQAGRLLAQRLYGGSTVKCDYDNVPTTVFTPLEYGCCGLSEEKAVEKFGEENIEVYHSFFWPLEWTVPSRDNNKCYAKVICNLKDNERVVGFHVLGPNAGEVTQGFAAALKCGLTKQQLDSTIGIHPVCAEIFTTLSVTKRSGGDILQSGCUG
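Rat TrxR1 (90 nM in the dispensed reagent) was pre-reduced with 400 uM NADPH for 5 min at room temperature, then incubated with compound for 15 min. After 400 uM selenite was added, NADPH fluorescence (Ex 340/Em 450 nm) was followed for 8 min.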
PKM2 act – increases activity of human pyruvate kinase M2 | Potency, µM (top dose mostly 57.5 µM), usual class: activators | actives 0.34% (n = 260,000) | purified PKM2, Kinase-Glo ATP luminescence, activation; response scale: 0% is enzyme alone, no compound | AID 1631; also: nearly all actives have a fitted effect of over 55% in size
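ATP formation by purified human PK-M2, quantified via coupled luciferase luminescence after 1 h at room temperature with 0.1 mM ADP and 0.5 mM PEP final.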
Apoferritin bind – binds horse apoferritin like a general anesthetic. P02791. AID 485281. apoferritin/1-aminoanthracene competitive binding, fluorescence. actives 0.074% (n = 350,000). Potency, µM (doses to about 77.5 µM), most hits filed as inhibitors; also: nearly all actives have a fitted effect of over 20% in size
Target sequence (P02791 2-175 limits assumed): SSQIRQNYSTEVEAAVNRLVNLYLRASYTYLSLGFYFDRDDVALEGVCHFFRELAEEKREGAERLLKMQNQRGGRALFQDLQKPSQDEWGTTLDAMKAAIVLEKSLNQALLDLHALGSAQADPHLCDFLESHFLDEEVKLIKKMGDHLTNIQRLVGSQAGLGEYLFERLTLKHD
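Concentration-response curves derived by four-parameter Hill fitting of normalized fluorescence, where compounds displaced 1-AMA from 10 uM horse apoferritin following a brief 10 min room-temperature incubation; propofol titration acted as positive control.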
TrxR1 substrate – substrates of rat thioredoxin reductase 1; O89049; purified TrxR1 substrate turnover, NADPH consumption readout; Potency, µM (titrated, usually from 114 µM); actives 0.01% (n = 390,000); AID 588456; also: nearly all actives have a fitted effect of over 50% in size
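Rat TrxR1, dispensed at 90 nM, was prereduced with 400 uM NADPH (final) for 5 min at ~22 deg C, then incubated with compound 15 min before 400 uM selenite. A first-read NADPH fluorescence drop versus no-compound background flagged substrates.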
mIDH1 inhibitor – human IDH1 R132H inhibition. O75874. IDH1-R132H enzyme, NADPH consumption, diaphorase/resazurin fluorescence. Potency, µM (doses to about 76.6 µM), hits mostly inhibitors. actives 0.093% (n = 390,000); also: nearly all actives have a fitted effect of over 65% in size
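IDH1-R132H (0.5 ug/mL) preincubated 30 min with compound, then NADPH (0.016 mM) and alpha-KG (2 mM) added; 80 min at RT, pH 7.5. Remaining NADPH coupled via diaphorase/resazurin to fluorescence (540/590 nm); concentration-response curves normalized to no-enzyme control.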
GALK inhibitor – galactokinase (human) inhibition. P51570. Purified GALK, Kinase-Glo residual ATP luminescence. Potency, µM (doses to about 57.5 µM), hits mostly inhibitors. actives 0.007% (n = 270,000)
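GALK at 5 nM final was combined with compound, 35 uM ATP and 100 uM galactose in HEPES pH8.0 with MgCl2 and DTT. The reaction ran one hour at room temperature before luminescent ATP detection.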
Numbers stand for hits; n = inactive; u = inconclusive; x = no result given; [ ] = another dose, or the depositor's remark. Calls follow the shape of the dose curve; as a rule, active = well fitted curve in the direction sought with a large enough effect; inconclusive = small, poorly fitted or top-dose-only effect, or another doubt; inactive = no such curve, though single readings can be large; an effect the other way counts as inactive or inconclusive.

SMILES	rTrxR1 inhibitor	PKM2 act	Apoferritin bind	TrxR1 substrate	mIDH1 inhibitor	GALK inhibitor
CCc1ccccc1NC(=O)CCn1cccn1	n	x	n	n	n	x
COc1cc(O)c2c(c1)oc(=O)c1c3cc(O)c(O)cc3oc21	x	x	n	x	x	x
CCNC(=O)c1c(NC(=O)Cc2coc3cc(C)ccc23)sc2c1CCCC2	n	x	n	n	n	x
CN(C)c1ccc(/C=C/c2cc(Cl)nc3ccccc23)cc1	n	x	x	n	x	x
Cc1ccc(C(=O)NCC(=O)OCc2c(F)cccc2Cl)cc1	n	x	x	n	n	x
COc1ccc(C(=O)NCS(=O)(=O)c2ccc(C)cc2)cc1	28µM	n	n	n	n	n
COC(=O)c1ccc(C2Nc3ccc(/C(C)=N/NC(=O)C(OC)c4ccccc4)cc3C3C=CCC32)cc1 (configuration not stated)	22.4µM	n	u	n	n	n
COc1cccc(C(C2C(=O)CC(C)(C)CC2=O)C2C(=O)CC(C)(C)CC2=O)c1	u	x	n	n	n	n
Cc1ccc(CCC(=O)NCc2ccccc2)o1	n	n[11.5 µM]	n	n	n	n
CCCc1cc(=O)oc2cc(OC(=O)CN3C(=O)NC4(CCCC4)C3=O)ccc12	79µM	x	x	n	n	x
O=[N+]([O-])C(=C1Nc2ccccc2N1)C(Cl)=C(Cl)Cl	11µM	n	n	n	n	n
CCN1CCOC(=O)C1CC(=O)Nc1cc(C)cc(C)c1 (configuration not stated)	11µM	x	u	n	n	x
CN1/C(=C\C(=O)c2ccco2)C(C)(C)c2ccccc21	10µM	n	n	n	n	n
O=C(c1ccc(S(=O)(=O)Cc2cc(F)ccc2F)c([N+](=O)[O-])c1)N1CCCC1	10µM	n	n	n	n	n
Cc1ccc(CCNC(=O)Cn2nc(-c3ccc(C)cc3)ccc2=O)cc1	n	x	u	n	n	x
COc1ccc(NC(=O)C2CCCN(S(=O)(=O)c3ccc(Br)s3)C2)cc1 (configuration not stated)	n	x	n	n	n	x
CCc1ccc(C2=C(C)C(N3CCC(C(=O)NCc4ccc(C)o4)CC3)=NS2(=O)=O)cc1	n	x	u	n	x	x
Cc1ccccc1-n1nc(CO)c(C(=O)NCCc2ccccc2)n1	n	x	n	n	n	x
O=C(C#Cc1ccccc1)c1cccc([N+](=O)[O-])c1	0.1µM	n	n	n	n	n
CCOc1ccc(C(c2c(O)cc(C)n(CCOC)c2=O)N2CCN(c3ccccc3)CC2)cc1 (configuration not stated)	11µM	x	n	n	n	x
CCOc1cc(C=C(C#N)C#N)ccc1Oc1ccc([N+](=O)[O-])cn1	10µM	n	n	n	n	n
CC(C)(C)n1ncc2c(=O)n(Cc3ccc(C#N)cc3F)cnc21	n	x	x	n	x	x
O=C(O)c1cccc(NC2=C(Cl)C(=O)c3ccccc3C2=O)c1	u	n	n	n	n	n
O=C(CCCN1C(=O)S/C(=C/C=C/c2ccccc2)C1=O)Nc1ccc(C(=O)O)cc1	79µM	n	n	n	n	n
CN(C)S(=O)(=O)c1ccc2c(c1)N(CC(=O)N1CCN(c3ccc(F)cc3)CC1)CCS2	n	x	n	n	n	x
SMILES	rTrxR1 inhibitor	PKM2 act	Apoferritin bind	TrxR1 substrate	mIDH1 inhibitor	GALK inhibitor
C/C=C1\COC(C(=O)NCc2ccccc2)(C(F)(F)F)C=C1C=C1CCCCC1 (configuration not stated)	1µM	x	n	n	n	x
CC(C)(C)n1ncc2c(=O)n(Cc3c(Cl)ccc(Cl)c3Cl)cnc21	n	x	x	n	x	x
N#CCCn1c(SCC(=O)NCC2CCCO2)nc2ccccc21 (configuration not stated)	n	20µM	n	n	n	n
C=CCn1c(Sc2ncc([N+](=O)[O-])s2)n[nH]c1=O	0.316µM	n	n	n	n	n
Cc1oc(-c2ccc(Cl)cc2)nc1CS(=O)CC(=O)NC1CCCCC1 (configuration not stated)	25µM	x	n	n	n	n
Cc1c(C)c2c(OCC(=O)NCC(=O)NCC(=O)O)cc3c(c2oc1=O)CCC(C)(C)O3	n	x	n	n	n	n
Cc1ccccc1N=Cc1cccc(O)c1O	71µM	n	n	u	n	x
O=C(CCc1ccccc1)N1CCN(S(=O)(=O)c2cccs2)CC1	n	3.55µM	n	n	n	n
CC(/C=N/n1c(-c2ccc(C)cc2)n[nH]c1=S)=C\c1ccco1	u	n	n	n	n	n
Cc1ccc(Cn2c(C(=O)O)c(CNCc3cccs3)c3ccc(C)cc32)cc1	n	x	u	n	n	x
Cc1ccc(NC(=O)c2cc(C)nc3c2c(C)nn3-c2cccc(Cl)c2C)c(C)c1	n	x	n	n	n	x
CC(C)=CCC/C(C)=C/CNC(=O)C[C@H]1C[C@H](C(=O)N2CCOCC2)[C@@]2(C)c3[nH]c4cc(CCC(=O)N(C)C)ccc4c3CCN2C1=O	n	x	x	n	n	x
CCN(c1ccc(C)cc1)S(=O)(=O)c1nnc(NC(=O)c2ccco2)s1	56µM	n	n	n	n	n
Cc1oc(-c2ccc(Cl)cc2)nc1CS(=O)CC(=O)NC1CCCCCC1 (configuration not stated)	u	x	u	n	n	n
Cc1ccc(Sc2c([N+](=O)[O-])ncn2C)cc1	u	n	u	n	n	x
Cn1c(=O)oc2cc(S(=O)(=O)Nc3cccc([N+](=O)[O-])c3)ccc21	n	x	n	n	n	n
N#CC1(C#N)OC12CCS(=O)(=O)c1ccccc12 (configuration not stated)	50µM	x	x	n	n	x
COC(=O)N1C(=O)[C@@](Cc2ccccc2)(c2ccccc2)N1C(=O)OC	u	n	n	n	n	x
CC(=O)n1cc(N(C(=O)CCl)c2ccccc2)c2ccccc21	0.63µM	n	n	n	n	n
COc1ccc(NC(=O)CCC(=O)c2cccs2)cc1Cl	n	x	n	n	n	n
CC(=O)c1cc(O)c2ccccc2c1O	32µM	n	n	n	n	n
N#Cc1ccc(OCC(=O)N2CCN(S(=O)(=O)c3cccs3)CC2)cc1	n	17.8µM	n	n	n	n
NS(=O)(=O)c1ccc(-c2ccc(/C=C3\NC(=S)NC3=O)o2)cc1	13µM	n	n	n	u	x
C#CCOCCOCCOCCNc1nc(N2CCN(C(=O)Cn3cc(CCCCN)nn3)CC2)nc(N2CCN(C(=O)[C@H]([C@@H](C)CC)n3cc(CCCN=C(N)N)nn3)CC2)n1	n	x	x	n	n	x
COc1ccc(C(=O)CCN2CCC(C)CC2)cc1	0.708µM	x	n	n	n	n
Cc1c(F)cccc1NS(=O)(=O)c1ccc2c(c1)n(C)c(=O)c(=O)n2C	n	0.708µM	n	n	n	n
CC[N+]1(CC(=O)c2cccs2)CCCCC1	n	x	x	n[0.0914 µM]	x	x

High-throughput results from PubChem.
